# Screening results from PubChem BioAssay.
# AHR act: activators of human aryl hydrocarbon receptor. AHR-responsive luciferase reporter cells, luminescence. activation, % at 5 µM. 320,000 compounds, 2.5% hits. AID 2796; in the data active = activation above about 47%;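 note: 0% = vehicle wells and 100% = reference agonist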
# Target sequence (P35869 whole entry, looked up): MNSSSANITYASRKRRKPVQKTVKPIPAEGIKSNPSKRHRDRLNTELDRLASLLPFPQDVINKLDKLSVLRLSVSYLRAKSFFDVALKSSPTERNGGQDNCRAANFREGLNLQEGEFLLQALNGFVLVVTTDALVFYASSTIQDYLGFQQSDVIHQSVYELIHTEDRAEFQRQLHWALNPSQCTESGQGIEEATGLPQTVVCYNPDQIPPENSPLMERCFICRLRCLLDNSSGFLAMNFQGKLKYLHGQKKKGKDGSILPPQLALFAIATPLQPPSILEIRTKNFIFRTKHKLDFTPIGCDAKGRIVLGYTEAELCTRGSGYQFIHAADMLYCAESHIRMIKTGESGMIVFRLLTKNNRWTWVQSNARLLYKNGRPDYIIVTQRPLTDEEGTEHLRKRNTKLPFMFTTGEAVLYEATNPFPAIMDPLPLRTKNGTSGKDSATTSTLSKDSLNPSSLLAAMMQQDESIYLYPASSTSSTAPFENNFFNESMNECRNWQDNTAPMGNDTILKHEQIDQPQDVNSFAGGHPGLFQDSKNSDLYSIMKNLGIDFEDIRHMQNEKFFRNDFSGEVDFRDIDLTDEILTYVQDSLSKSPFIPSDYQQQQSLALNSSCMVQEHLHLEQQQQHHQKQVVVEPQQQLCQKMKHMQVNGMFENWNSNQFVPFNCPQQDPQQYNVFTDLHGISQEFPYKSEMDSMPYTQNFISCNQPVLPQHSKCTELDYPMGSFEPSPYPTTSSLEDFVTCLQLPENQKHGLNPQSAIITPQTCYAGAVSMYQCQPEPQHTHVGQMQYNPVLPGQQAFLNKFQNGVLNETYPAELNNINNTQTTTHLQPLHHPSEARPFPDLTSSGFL
# HSP90 refold inh: inhibitors of HSP90 luciferase refolding in rabbit reticulocyte lysate; inhibition, % at 5.6 µM; luciferase refolding luminescence, 3 h; 290,000 compounds, 0.91% hits;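 active = inhibition above the screen-wide mean plus 3 SD, computed separately per campaign, cut at about 16% in these data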;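 note: 0% = DMSO wells and 100% = 60 µM geldanamycin wells; inhibitors lower the luminescence because luciferase stays unfolded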
# DAX1 inh: inhibitors of human orphan nuclear receptor DAX1 (NR0B1); 340,000 compounds, 0.99% hits; P51843; HEK293 Gal4-DAX1 luciferase reporter, luminescence; inhibition, % at 6.75 µM;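 active = inhibition above the mean over all tested compounds plus 3 SD, cut at about 4.2% in these data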;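 note: 0% = DAX1-transfected cells with DMSO and 100% = empty-vector control cells with DMSO; inhibition shows as a rise in luminescence from relieved DAX1 repression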
# GAA850 FXN act: frataxin GAA850 promoter activation; HEK293 lucGAA850 FXN promoter luciferase reporter, 24 h; percent of 10 µM SAHA response; activation, % at 6 µM; 360,000 compounds, 0.56% hits; AID 540364;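 active = activation above the average of all compounds screened plus 3 SD, cutoff fixed separately per campaign, cut at about 7.5% in these data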;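 note: 0% = DMSO wells and 100% = 10 µM SAHA wells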
# HSF1 inh: HSF1 inhibition | AID 2098 | activity change, negative = inhibition, % at 7.5 µM (by protocol) | NIH3T3-HGL HSE-luciferase, MG132-induced, luminescence 8 h; active compounds read low | 300,000 compounds, 0.77% hits;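 active = more than half of replicate wells show activity change below -50%, luminescence cut by over half; inconclusive = some wells, but at most half, below -50%; inactive = no replicate well below -50%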;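 note: luciferase reports HSF-1 transcriptional activity via heat shock element; 0% = median of DMSO wells and -100% = zero luminescence signal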
# HSF-1 act: increases HSF-1 driven luciferase reporter signal; 300,000 compounds, 1.7% hits; NIH3T3-HGL HSF-1 luciferase reporter, MG132, 8 h; 100% = twice DMSO control signal; activation, % at 9 µM;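 active = mean replicate activation of at least 50% with a set share of replicates each reaching 50%; inconclusive = only one of those two conditions met; inactive = mean below 50% and too few replicates reaching it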;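 note: 0% = median of the neutral control wells and 100% = twice that signal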
# * marks the source's active call; other numbers are inactive results; ? = inconclusive; / = no result given. Only some compounds are listed: those with a hit (about 5.9% of all), similar ones and a draw of the others.
SMILES,AHR act,HSP90 refold inh,DAX1 inh,GAA850 FXN act,HSF1 inh,HSF-1 act
O=C(CCC1CCCCC1=O)c1ccccc1 (stereo unspecified),-2.0,2.1,0.5,0.7,5.2,1.9
CC(C)CN1C(=O)c2ccc(NC(=O)C3CC3)cc2C1=O,-1.6,-6.1,0.8,-1.4,8.1,7.8
O=C(Nc1ccccc1)c1cc(C2CCCN(C(=O)OCc3ccccc3)C2)on1 (stereo unspecified),/,/,/,-0.7,/,/
CS(=O)(=O)c1ccc(C(=O)NNC(=O)c2ccccc2-n2cccc2)cc1,3.0,/,0.7,0.2,/,/
CCC(=O)Nc1c(S(=O)(=O)c2ccc(C)cc2)c2nc3ccccc3nc2n1C(C)c1ccccc1 (stereo unspecified),2.0,-3.5,0.5,-0.5,-0.3,12.1
Cc1cccc(C(=O)NCC(=O)OCCOc2ccccc2Cl)c1,0.7,/,1.2,2.9,-4.4,-27.8
COc1cc(/C=C2/CCC/C(=C\c3cc(O)c(OC)c(Cl)c3)C2=O)cc(Cl)c1O,-6.0,-1.4,-0.9,-3.7,168.1,204.1*
O=C(c1ccccn1)C1CCCN(Cc2nc(Cc3cccc(F)c3)no2)C1 (stereo unspecified),2.5,-1.9,4.4*,-0.1,0.0,5.7
Cc1ccc(-n2nc(CC#N)c(C#N)c2N)cc1Cl,68.1*,2.9,0.1,3.2,0.8,-5.3
CCOC(=O)C(C(=O)Cc1ccccc1)c1ccccc1 (stereo unspecified),/,/,0.7,0.9,/,/
CCc1nc(SCC(=O)c2ccc(Cl)s2)c2oc3ccccc3c2n1,60.0*,0.9,-0.1,0.7,35.4,84.2*
Cc1cccc(/C(N)=N/OC(=O)c2ccoc2C)c1,6.1,5.9,1.6,4.3,34.1,84.9*
CN(Cc1ccccc1)C(=O)c1ccc(S(=O)(=O)N(C)c2ccccc2)cc1,-0.2,/,-0.2,-0.6,/,/
Cc1onc(-c2c(F)cccc2Cl)c1C(=O)NC1CC1,1.3,-0.3,0.1,1.0,-3.3,10.1
CSc1nc2c(c(=O)[nH]1)C(c1ccncc1)C(C(=O)OC(C)C)=C(C)N2 (stereo unspecified),51.3*,2.6,2.4,-0.8,-0.3,-2.5
CCC(C)NCC(O)COCc1ccc(Cl)cc1 (stereo unspecified),2.7,3.8,-0.2,0.3,-3.4,-6.2
COc1ccc(-c2nc(-c3cccs3)c(-c3cccs3)[nH]2)cc1O,47.5*,2.9,-1.5,0.4,11.3,-3.0
COc1ccc(-n2nnnc2Sc2ccc(S(=O)(=O)N3CCOCC3)cn2)cc1,1.1,/,-1.5,0.3,-7.8,15.2
Cc1cc(F)cc(C)c1Cn1cnc2c(cnn2C(C)(C)C)c1=O,0.0,/,0.1,0.8,/,/
Cc1ccc2c(c1)NC(=O)C(CC(=O)NCCN(CC(C)C)CC(C)C)O2 (stereo unspecified),0.6,-3.0,5.7*,0.0,-3.0,7.7
O=C(CSc1cccc2cccnc12)OCC(=O)c1ccccc1,26.8,-1.7,4.5*,0.1,-7.6,-3.1
Cc1ccc(S(=O)(=O)N(C)C)cc1NC(=S)NC(C)CCCC(C)C (stereo unspecified),-0.9,-0.9,-2.7,3.9,18.3,57.1*
CCCCSc1nnc(CSc2ncccn2)n1C,-1.6,-2.4,0.4,3.4,1.9,30.5
CCOc1cc(N2CCOCC2)c(OCC)cc1NC(=O)c1cccc(N(C)C)c1,-5.4,-1.4,-0.6,-1.1,-51.3*,-59.6
COc1ccc(NC(=O)CSc2nc(N)c3cc4c(nc3n2)CCCC4)cc1,13.7,4.3,-0.6,5.6,40.6,57.7*
SMILES,AHR act,HSP90 refold inh,DAX1 inh,GAA850 FXN act,HSF1 inh,HSF-1 act
CC(C)(C)CC(=O)Nc1nnc(CCc2ccccc2)s1,3.5,-5.7,0.7,7.2,-19.9,-37.9
O=C(Nc1ccc(Cl)c(S(=O)(=O)N2CCOCC2)c1)[C@@H]1CCCN1C(=O)c1cccs1,1.8,/,1.2,0.6,/,/
Cc1ccc(NC(=O)c2sc3ncn(CC(=O)N4CCOCC4)c(=O)c3c2C)c(Br)c1,0.7,-0.7,1.8,-1.0,35.7,78.4*
Cc1nc2ccccc2c(=O)n1CCc1ccccc1,50.6*,-0.4,-0.7,2.0,7.9,21.9
O=C(O)/C(=C\c1cccc(O)c1)c1ccc(S(=O)(=O)N2CCCC2)s1,0.9,/,0.0,1.9,/,/
CCC(=O)Nc1c(-c2ccc3ccccc3c2)nc2ccccn12,50.1*,-1.2,-0.5,1.5,13.7,15.6
CCc1c(C)nc2cc(-c3ccccc3)[nH]n2c1=O,44.9,-4.0,2.3,4.1,24.6,29.3
Cc1cccc(C(=O)O/N=C(\N)Cc2cccc3ccccc23)c1,16.9,16.7*,-0.9,-0.1,-1.2,9.5
OC[C@@H]1CN(Cc2ccco2)C[C@H](n2cnc3c(NC4CCCC4)ncnc32)O1,/,/,/,-0.1,/,/
CC(=O)Nc1ccc(OC(=O)Cc2ccc(Cl)cc2)cc1,2.2,3.3,-0.2,0.3,-8.2,1.0
C=CCn1c(SCC(=O)N(C)C)nc2cc(C(=O)O)ccc2c1=O,-0.8,-1.6,1.7,1.5,-5.9,-8.7
CCOc1ccccc1Nc1nnc(SCc2nnc(-c3cc(OC)c(OC)c(OC)c3)o2)s1,30.6,-1.6,-3.6,-5.7,-73.9*,-80.9
O=C(NNC(=S)NCc1ccccc1)c1ccccc1OC(F)F,2.3,-2.6,0.1,-0.9,-1.5,-8.7
COC(=O)Cc1c(C)c2ccc(OC(=O)c3ccccc3)cc2oc1=O,-4.4,0.8,-0.7,-0.4,26.5,61.3*
O=c1c2sc(-c3ccccc3)cc2nc2n1CCCCC2,-7.2,3.0,5.0*,2.6,32.3,55.5*
Cc1ccc(CN(C)CC(=O)Nc2ccccc2C(=O)NC2CC2)o1,3.3,/,-0.1,1.6,/,/
Oc1c(C=C2N=c3ccccc3=N2)sc(=S)n1C1CCCC1,59.0*,-3.8,0.5,1.9,7.9,12.5
O=c1[nH]c(S)c(/C=C2\C=Nc3ccccc32)s1,57.0*,2.9,/,0.1,-0.1,16.3
O=C(Nc1ccc(C(F)(F)F)cc1)c1ccccc1,53.3*,/,0.6,1.3,/,/
CN1CCC(=NNC(=O)c2cn(-c3ccccc3)nc2-c2ccccc2)CC1,5.5,4.5,-0.4,1.1,3.0,6.7
Cc1cc(N/N=C/c2c[nH]c3ccccc23)c2ccccc2n1,58.2*,-1.7,0.0,3.1,-2.2,7.8
Cc1cc(/C=C(\C#N)C(=O)Nc2ccccc2F)c(C)[nH]1,66.1*,-8.9,2.2,4.3,9.7,60.2*
COc1cc(C(=O)Nc2ccc(C(=O)O)cc2)ccc1OC(C)=O,0.0,4.3,0.1,-0.9,-0.2,-0.1
